Structures can show the parent of a compound that is named as a salt. ± gives the standard deviation of the averaged measurements.

The first experiment has as its system E. coli TESEC Alr+ wild-type control. As to the kind of experiment: growth (OD600 after 10 h); higher = more growth (less inhibition). The note with it: compound 0.1 mM; raw OD600 reference: median of DMSO wells 0.241, cell-free background 0.041. On the procedure:
(§1)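 TESEC Mtb Alr E. coli, or the Alr+ wild-type control, in 384-well plates with Prestwick library compounds at 0.1 mM and 1% DMSO, across arabinose induction levels of 1E3 to 1E7 nM. Growth is read as OD600 after 10 h at 37 °C in triplicate biological replicates.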
The compound `O=P1(NCCCl)OCCCN1CCCl` (stereo not drawn) [Ifosfamide] registered a growth of 0.233 ± 0.012.

Consider `CCN(C(C)=O)c1cccc(-c2ccnc3c(C#N)cnn23)c1` [Zaleplon], for which the growth turned out to be 0.205 ± 0.0057.

`C[C@]12CCC(=O)C=C1CC[C@@H]1[C@@H]2C(=O)C[C@]2(C)C(=O)CC[C@@H]12` [Adrenosterone] had a growth of 0.212 ± 0.0061.

As to `CN1CCN(C(=O)OC2c3nccnc3C(=O)N2c2ccc(Cl)cn2)CC1` (stereo not drawn) [Zopiclone], the growth came out at 0.222 ± 0.0047.

As to `O=C(O)CCCc1ccc(N(CCCl)CCCl)cc1` [Chlorambucil], the growth was determined as 0.2478 ± 0.002.

In turn, `CCC1(C)CC(=O)NC(=O)C1` [Bemegride] returned a growth of 0.237 ± 0.0029.

As to `CCCCCC[C@H]1C(=O)O[C@H](C)[C@H](NC(=O)c2cccc(NC=O)c2O)C(=O)O[C@@H](C)[C@@H]1OC(=O)CC(C)C` [Antimycin A], the growth is 0.191 ± 0.0077.

For `CC(=O)OCC1=C(C(=O)O)N2C(=O)[C@@H](N)[C@H]2SC1` [Cephalosporanic acid, 7-amino], the growth was found to be 0.254 ± 0.0055.

`CC(N)C(O)c1ccccc1` (stereo not drawn) [Phenylpropanolamine hydrochloride] showed a growth of 0.26 ± 0.0031.

`C[C@]12Cc3c[nH]nc3C[C@@H]1CC[C@@H]1[C@@H]2CC[C@@]2(C)[C@H]1CC[C@]2(C)O` [Stanozolol] showed a growth of 0.184 ± 0.0086.

Consider `NC(=O)CN1CCCC1=O` [Piracetam], for which the growth worked out at 0.245 ± 0.0091.

As for `O=P1(N(CCCl)CCCl)NCCCO1` (stereo not drawn) [Cyclophosphamide], the growth is 0.2382 ± 0.0022.

For a further experiment, the system named is E. coli TESEC Mtb Alr. The experiment is described as above. The note with it: arabinose 1000 nM; compound 0.1 mM; raw OD600 reference: median of DMSO wells 0.294, cell-free background 0.041. Here is the method: as §1
Consider `CC(C)(C)NCC(O)c1ccccc1Cl` (stereo not drawn) [Tulobuterol], for which the growth was determined as 0.272 ± 0.0075.

Compound `Clc1ccc(C(OCCN2CCCCC2)c2ccccc2)cc1` (stereo not drawn) [Cloperastine hydrochloride] had a growth of 0.232 ± 0.0029.

As for `CN(C)C(=O)Oc1cc(OC(=O)N(C)C)cc(C(O)CNC(C)(C)C)c1` (stereo not drawn) [Bambuterol hydrochloride], the growth was 0.266 ± 0.04.

As to `C[C@@H]1C[C@@H]([C@H](O)CC2CC(=O)NC(=O)C2)C(=O)[C@@H](C)C1` [Cycloheximide], the growth amounted to 0.314 ± 0.018.

The compound `CC(Cc1ccc(O)cc1)NCC(O)c1cc(O)cc(O)c1` (stereo not drawn) [Fenoterol hydrobromide] registered a growth of 0.283 ± 0.02.

In turn, `COc1ccc(CCN)cc1OC` [Homoveratrylamine] showed a growth of 0.287 ± 0.0094.

In turn, `C(#CCN1CCCC1)CN1CCCC1` [Tremorine dihydrochloride] displayed a growth of 0.317 ± 0.011.

Regarding `O=C1CC[C@@]2(O)[C@H]3Cc4ccc(O)c5c4[C@@]2(CCN3CC2CC2)[C@H]1O5` [Naltrexone hydrochloride dihydrate], the growth turned out to be 0.279 ± 0.022.

`C[N+]1(C)CCCC(OC(=O)C(O)(c2ccccc2)c2ccccc2)C1` (stereo not drawn) [Mepenzolate bromide] registered a growth of 0.307 ± 0.016.

The compound `C1CCc2nnnn2CC1` [Pentylenetetrazole] came in with a growth of 0.282 ± 0.018.

As to `CC(=O)NC1CCSC1=O` (racemic) [N-Acetyl-DL-homocysteine Thiolactone], the growth was 0.312 ± 0.021.

The compound `CNC(C)(C)Cc1ccccc1` [Mephentermine hemisulfate] gave a growth of 0.303 ± 0.018.

On to `N[C@@H]1C[C@H]1c1ccccc1` [Tranylcypromine hydrochloride], for which the growth came out at 0.285 ± 0.018.

Consider `CC(NC(C)(C)C)C(=O)c1cccc(Cl)c1` (stereo not drawn) [Bupropion hydrochloride], for which the growth stood at 0.283 ± 0.018.

As for `CCC(=O)O[C@@](Cc1ccccc1)(c1ccccc1)[C@@H](C)CN(C)C` [Levopropoxyphene napsylate], the growth worked out at 0.249 ± 0.005.

For `COP(=O)(OC)C(O)C(Cl)(Cl)Cl` (stereo not drawn) [Trichlorfon], the growth stood at 0.293 ± 0.0065.

Regarding `CCN[C@@H](C)Cc1cccc(C(F)(F)F)c1` [Dexfenfluramine hydrochloride], the growth is 0.315 ± 0.0066.

`CN1C(=O)CCS(=O)(=O)C1c1ccc(Cl)cc1` (stereo not drawn) [Chlormezanone] displayed a growth of 0.298 ± 0.018.

Turning to `O=c1c2ccccc2[se]n1-c1ccccc1` [Ebselen], the growth was 0.295 ± 0.02.

`C[C@@H]1CN([C@H]2CC[C@](C#N)(c3ccc(F)cc3)CC2)CC[C@]1(C(=O)O)c1ccccc1` [Levocabastine hydrochloride] showed a growth of 0.274 ± 0.0041.

`C[N+]12CCC(CC1)C(OC(=O)C(O)(c1ccccc1)c1ccccc1)C2` (stereo not drawn) [Clidinium bromide] showed a growth of 0.326 ± 0.011.

For `C[C@]12CCC(=O)C(O)=C1CC[C@@H]1[C@@H]2CC[C@]2(C)C(=O)CC[C@@H]12` [Formestane], the growth is 0.182 ± 0.011.

Take `NCCCNCCSP(=O)(O)O` [Amifostine]: the growth stood at 0.297 ± 0.011.

`CC(C)(N)Cc1ccccc1` [Phentermine hydrochloride]: the growth stood at 0.288 ± 0.017.

`CN[C@@H]1C[C@@H](c2ccc(Cl)c(Cl)c2)c2ccccc21` [Indatraline hydrochloride] yielded a growth of 0.0417 ± 0.00046.

As to `C[C@@H]1CC[C@H]2[C@@H](C)C(=O)O[C@@H]3O[C@@]4(C)CC[C@@H]1[C@]32OO4` [Artemisinin], the growth was found to be 0.121 ± 0.0046.

Source of the values: the supplement of paper PMC9262897, “Low-cost anti-mycobacterial drug discovery using engineered E. coli” (Nature Communications, 2022).
